Experimental findings from PubChem BioAssay (Tox21) are described below.

A short description of test [1]: qHTS assay to identify small molecule agonists of H2AX (AID 1224845; active = well fitted activation curve with a large enough effect in the signal ratio in the repeat runs, not every such curve was filed as active; the % refers to the signal ratio; note: potency is the fitted concentration of half-maximal effect). In a few lines: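 Wild-type CHO-K1 cells plated overnight, then exposed 3 hr at 37C to compounds at 15 concentrations (0.76% DMSO). Lysed, then HTRF anti-pH2AX(S139)-cryptate/anti-H2AX-d2 detection after 24 hr at room temperature; emissions 665 and 620 nm.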
The nature of test [2]: qHTS assay to identify small molecule agonists of H2AX - cell viability counter screen (AID 1224847; calls by dose curve; note: nearly all actives have a fitted effect of over 30% in size; note: potency is the fitted concentration of half-maximal effect). In a few lines:
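Cells plated first: CHO-K1, 1000 per well in 10% FBS medium, incubated overnight at 37C. Then 15-point compound titration added (final DMSO 0.76%) for 3 hr. Finally CellTiter-Glo added and luminescence read.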
For orientation: Quantitative high-throughput screening tests each substance at several concentrations.

The nature of test [3]: qHTS assay to identify small molecule agonists of the estrogen related receptor (ERR) signaling pathway from Tox21 library (AID 1224849; calls by dose curve; note: nearly all actives have a fitted effect of over 15% in size). The settings on record: ERR reporter cell line, ONE-Glo luciferase, 18 h; at 92.4 µM (top of the series) unless noted. In a few lines: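 Luciferase activity in ERR pathway reporter cells served as the agonist readout; exposure lasted 18 h at 37 C, with ONE-Glo detection after 30 min at room temperature.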

Test [4] in a line: qHTS RealTime-Glo MT Cell Viability Assay in HepG2 cells - 24 hour (AID 1224867). Note: nearly all actives have a fitted effect of over 50% in size. Note: potency is the fitted concentration of half-maximal effect. In a few lines:
(§1)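 Compound treatment began 5 h after plating HepG2 cells (600/well) with NanoLuc luciferase and prosubstrate. Plates stayed at 37 C for 40 h; luminescence was captured at six time points, 0 h through 40 h.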

Test [5] can be described thus: qHTS RealTime-Glo MT Cell Viability Assay in HEK293 cells - 32 hour (AID 1224868). Note: nearly all actives have a fitted effect of over 50% in size. Note: potency is the fitted concentration of half-maximal effect. In a few lines:
(§2)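 Quantitative high-throughput screen of the Tox21 10K library in HEK293: cells and RealTime-Glo reagents plated together, compound added at 5 h, luminescence monitored through 40 h at 37 C.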

Test [6] is described as follows: A CellTox Green Cytotoxicity Assay to monitor cytotoxicity in HEK293 cells - 0 hour (AID 1224869). Note: nearly all actives have a fitted effect of over 50% in size. In a few lines:
(§3)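 Real-time, in one plate: 600 HEK293 cells/well with dead-cell DNA dye, pinned compound after 5 h, 37 C incubation over 40 h; viable cells give no appreciable fluorescence.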

A short description of test [7]: qHTS RealTime-Glo MT Cell Viability Assay in HepG2 cells - 40 hour (AID 1224870). Note: nearly all actives have a fitted effect of over 50% in size. Note: potency is the fitted concentration of half-maximal effect. In a few lines: (§4)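 HepG2 cells mixed with RealTime-Glo MT reagents (NanoLuc plus cell-permeant prosubstrate) were seeded at 600 cells/well, incubated 5 h at 37 C/5% CO2, then pinned with compounds in DMSO; nonlytic luminescence tracked viability during 40 h treatment.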
Test [8] is described as follows: A CellTox Green Cytotoxicity Assay to monitor cytotoxicity in HEK293 cells - 40 hour (AID 1224871). Note: nearly all actives have a fitted effect of over 45% in size. Note: potency is the fitted concentration of half-maximal effect. The method in brief: as §3
Test [9] is described as follows: qHTS RealTime-Glo MT Cell Viability Assay in HEK293 cells - 16 hour (AID 1224872). Note: nearly all actives have a fitted effect of over 50% in size. Note: potency is the fitted concentration of half-maximal effect. The method in brief: as §2
Test [10] in a line: qHTS RealTime-Glo MT Cell Viability Assay in HepG2 cells - 8 hour (AID 1224873). Note: nearly all actives have a fitted effect of over 55% in size. Note: potency is the fitted concentration of half-maximal effect. The method in brief:
as §4

A short description of test [11]: qHTS RealTime-Glo MT Cell Viability Assay in HEK293 cells - 40 hour (AID 1224874). Note: nearly all actives have a fitted effect of over 50% in size. Note: potency is the fitted concentration of half-maximal effect. Conditions: RealTime-Glo luminescence; max response: active compounds read low. The method in brief:
(§5)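 Kinetic, non-lysing viability readout. Seed HEK293 (600/well) with reagent, incubate 5 h at 37 C/5% CO2, pin 23 nL compound in DMSO, incubate at 37 C, read luminescence at 0, 8, 16, 24, 32, 40 h.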

A short description of test [12]: A CellTox Green Cytotoxicity Assay to monitor cytotoxicity in HEK293 cells - 24 hour (AID 1224875). Note: nearly all actives have a fitted effect of over 45% in size. Note: potency is the fitted concentration of half-maximal effect. The method in brief: as §3
Test [13] can be described thus: A CellTox Green Cytotoxicity Assay to monitor cytotoxicity in HepG2 cells - 16 hour (AID 1224876). Note: nearly all actives have a fitted effect of over 45% in size. Note: potency is the fitted concentration of half-maximal effect. The method in brief:
(§6)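 Cytotoxicity was tracked as dead-cell DNA fluorescence in HepG2 cells treated with test compounds at 37 C; each time-point value comes from one kinetic series spanning 0, 8, 16, 24, 32 and 40 h.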

The nature of test [14]: qHTS RealTime-Glo MT Cell Viability Assay in HepG2 cells - 32 hour (AID 1224877). Note: nearly all actives have a fitted effect of over 55% in size. Note: potency is the fitted concentration of half-maximal effect. In a few lines: as §1
Test [15] in a line: A CellTox Green Cytotoxicity Assay to monitor cytotoxicity in HepG2 cells - 24 hour (AID 1224878). Note: nearly all actives have a fitted effect of over 45% in size. Note: potency is the fitted concentration of half-maximal effect. In a few lines: as §6
A short description of test [16]: A CellTox Green Cytotoxicity Assay to monitor cytotoxicity in HepG2 cells - 40 hour (AID 1224879). Note: nearly all actives have a fitted effect of over 40% in size. Note: potency is the fitted concentration of half-maximal effect. The method in brief: as §6
Test [17] in a line: qHTS RealTime-Glo MT Cell Viability Assay in HEK293 cells - 0 hour (AID 1224880). The method in brief: as §5
Test [18] can be described thus: qHTS assay to identify small molecule antagonists of the estrogen related receptor (ERR) signaling pathway from Tox21 library (AID 1224848). Note: nearly all actives have a fitted effect of over 50% in size. Note: potency is the fitted concentration of half-maximal effect. In a few lines: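 First, 2,000 ERR cells per well were plated and held 6 h at 37 C/5% CO2. Next, compounds in DMSO were pinned in and left 18 h at 37 C. Finally, ONE-Glo was added and luminescence read after 30 min at room temperature.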

The nature of test [19]: qHTS assay to identify small molecule agonists of the hypoxia (HIF-1) signaling pathway (AID 1224846; active = well fitted activation curve with a large enough effect in the signal ratio in the repeat runs, not every such curve was filed as active; the % refers to the signal ratio). The method in brief:
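ME-180 HRE-bla reporter cells; compounds in DMSO, 17 h at 37C; read-out beta-lactamase via CCF4-AM FRET.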

Several values for one entry are separate records, joined by “and”; a condition that tells them apart may be missing. Equal values may be shown once. Values without a mark were called inactive. Results filed as inconclusive are left out. Activity calls are given as the source filed them. Unless noted, calls come from the whole dose curve; as a rule, active = well fitted curve in the direction sought with a large enough effect in the repeat runs; inconclusive = weak or mixed curves; inactive = no such curve, though single readings can be large; an effect the other way counts as inactive or inconclusive.
% is set by controls: 0 for no effect and ±100 for the full control effect.

Take `CCCCON=O`: the Potency result in [1], in test [2], in test [4], in test [5], in test [6] and in test [7] was “inactive” throughout. The Potency entry in test [8], in test [9], in test [10], in test [12], in test [13] and in test [14] was “inactive” in each case. For the same compound, the Potency entry in test [15], in [16] and in [17] was “inactive” each time. For the same compound, the activity change, positive = activation in test [3] was -4.4%. Also, the max response in test [11] was 4.44%.
`Clc1ccc(C(Cl)(Cl)Cl)cc1Cl`: the Potency entry in [2], in [6] and in test [17] was “inactive” each time. The Potency in test [5] is 33900 nM (active); in test [8], 33900 nM (active); in test [9], 33900 nM (active); in [11], 33.9 µM (active); in test [12] it was 33900 nM (active); in test [13] it was 47900 nM (active). The Potency in test [15] and in [16] was 47900 nM (active) each time.
Consider `CCC[CH2][Sn]([CH2]CCC)([O]C(C)=O)[O]C(C)=O`, for which the Potency in test [1] is 906 nM (active); in [18], 61.7 nM (active); in [4], 278 nM (active); in test [5] it was 78.3 nM (active); in test [7], 175 nM (active); in [8], 278 nM (active). Further, the Potency was 87.9 nM (active) in [9]; 0.0698 µM (active) in test [11]; 1240 nM (active) in test [12]; 221 nM (active) in test [14]; 312 nM (active) in test [15]; 248 nM (active) in test [16]. The Potency entry in [2], in test [6], in test [10] and in [17] was “inactive” throughout. Moreover, in test [3], the activity change, positive = activation is -79.9%.
Take `CC(C)N(C(=O)CCl)c1ccccc1`: the Potency in test [18] is 15.4 µM (active) and 13.7 µM (active); in test [11], 49 µM (active) and 38.9 µM (active); in [16], 43600 nM (active). In addition, the activity change, positive = activation in test [3] is -77.7% and -74.7%. Moreover, the Potency entry in test [6], in [8], in test [12], in test [13], in test [15] and in [17] was “inactive” each time.
On to `CCCCCCC[CH2][Sn]([Cl])([Cl])[CH2]CCCCCCC`, for which the Potency result in test [2], in test [4], in [5], in [6], in test [7] and in [8] was “inactive” in each case. The Potency result in test [9], in test [10], in test [12], in test [13], in [14] and in test [15] was “inactive” throughout. In addition, the Potency result in test [16] and in [17] was “inactive” each time. For the same compound, the Potency in test [18] is 61100 nM (active). For the same compound, the activity change, positive = activation in test [3] was -59.9%. Also, the max response in test [11] is -19.1%.
As to `CCCCC(CC)COC(=O)OOC(C)(C)C` (configuration not stated), the Potency result in test [1], in test [19], in [2], in test [4], in test [5] and in test [6] was “inactive” each time. Besides, the Potency entry in test [8], in [9], in [12], in test [13], in test [14] and in [15] was “inactive” each time. In addition, the Potency entry in test [16] and in test [17] was “inactive” throughout. Moreover, the max response in test [11] is 0.0606%.
Turning to `CCCC[N+]1(C)CCCC1` (tested in a mixture with another compound), the Potency result in test [1], in test [2], in test [4], in [5], in test [6] and in test [7] was “inactive” throughout. Further, the Potency entry in [8], in test [9], in [10], in [12], in test [13] and in test [14] was “inactive” each time. Besides, the Potency entry in test [15], in test [16] and in test [17] was “inactive” each time. Further, in test [11], the max response was 8.56%.
In the case of `N#Cc1c2ccccc2cc2ccccc12`, the Potency result in test [1], in [18], in test [4], in test [5], in test [6] and in [7] was “inactive” in each case. Moreover, the Potency entry in test [8], in [9], in test [10], in [12], in test [13] and in [14] was “inactive” in each case. Further, the Potency entry in [15] and in test [17] was “inactive” throughout. For the same compound, the activity change, positive = activation in [3] was 3.94%. Besides, the max response in [11] is -9.07%.
As for `CC#C[C@]1(O)CC[C@H]2[C@@H]3C[C@H](C)C4=CC(=O)CC[C@]4(C)[C@H]3CC[C@@]21C`, the Potency in [1] was 7800 nM (active). Moreover, the Potency result in [2], in test [4], in [6], in test [7], in test [8] and in test [9] was “inactive” throughout. In addition, the Potency entry in test [10], in test [12], in test [13], in [14] and in [15] was “inactive” throughout.
`COC(=O)c1cc(Oc2ccc(Cl)cc2Cl)ccc1[N+](=O)[O-]`: the Potency entry in [1], in test [19], in test [4], in test [6], in test [7] and in test [8] was “inactive” in each case. In addition, the Potency entry in [10], in test [12], in [14], in test [15], in test [16] and in test [17] was “inactive” each time.
With `CCc1cccc(C)c1N(C(=O)CCl)[C@@H](C)COC`, the Potency entry in test [19], in test [5], in test [6], in test [7], in [9] and in test [17] was “inactive” each time. The activity change, positive = activation in test [3] was -67.3%. The max response in [11] was -25.5%. Besides, the Potency in test [13], in test [15] and in test [16] was 49000 nM (active) each time.
Consider `O=S(=O)(NS(=O)(=O)C(F)(F)F)C(F)(F)F`, for which the Potency result in test [1], in test [4], in test [6], in [7], in test [10] and in test [12] was “inactive” throughout. Moreover, the Potency entry in [14] and in [17] was “inactive” in each case. The Potency in [2] is 56500 nM (active); in test [5] it was 1940 nM (active); in test [11] it was 1.94 µM (active); in [15] it was 48900 nM (active); in test [16], 48900 nM (active).
For the compound `O.O.O.O=C([O-])[C@H]([O-])[C@@H]([O-])C(=O)[O-].O=C([O-])[C@H]([O-])[C@@H]([O-])C(=O)[O-].[K+].[K+].[Sb+3].[Sb+3]`, in test [1], the Potency is 114000 nM (active). Further, the Potency result in [2], in test [6], in test [7], in test [12], in [13] and in test [15] was “inactive” throughout. The Potency entry in [17] was “inactive”.
In the case of `CC(=O)[O][Sn]([c]1ccccc1)([c]1ccccc1)[c]1ccccc1`, the Potency in test [1] is 101 nM (active); in [2], 142 nM (active); in [18] it was 77 nM (active); in test [5], 38.9 nM (active); in test [8], 219 nM (active); in test [9], 49 nM (active). Moreover, the Potency was 11000 nM (active) in [10], 0.0347 µM (active) in [11] and 245 nM (active) in test [12]. Moreover, the activity change, positive = activation in test [3] was -74%. For the same compound, the Potency entry in test [6] and in test [17] was “inactive” throughout.
